Platelet DG rel: inhibitors of platelet dense granule secretion, primary screen, cell-based, MLPCN, human platelets | human platelet-rich plasma, SFLLRN dense granule ATP release, luminescence | inhibition, %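 (compounds screened at 7.5 µM in platelet-rich plasma)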 | 300,000 compounds, 0.22% hits;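 active = mean replicate score, as percent of positive control, at or above 50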
MPTP inh: mitochondrial permeability transition pore inhibitors, primary screen, biochemical, isolated mouse mitochondria, absorbance. 360,000 compounds, 1.4% hits. Ca2+ swelling absorbance, 30 min. inhibition, % at 10 µM;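 active = inhibition of 50% or more, scaled per plate between neutral and stimulator controls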;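 also: 0% = DMSO wells given calcium and 100% = 1 mM EGTA wells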
HSF-1 act: HSF-1 activators, primary screen, NIH3T3-HGL cells, MG132 stress, luminescence, single point; activation, % at 9 µM; NIH3T3-HGL HSF-1 luciferase reporter, 8 h; 100% = twice DMSO control signal; 300,000 compounds, 1.7% hits; AID 504408, 2011;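 active = mean replicate activation of at least 50% with a set share of replicates each reaching 50%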;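 also: 0% = median of the neutral control wells and 100% = twice that signal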
HSP90 inh: HSP90 inhibitors, primary screen, cell lysate, luminescence. Rabbit reticulocyte lysate, luciferase refolding luminescence, 3 h. inhibition, % at 5.6 µM. Heat shock protein HSP 90 (rabbit reticulocyte lysate; luciferase refolding). 290,000 compounds, 0.91% hits;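 active = inhibition above the screen-wide mean plus 3 SD, computed separately per campaign, cut at about 16% in these data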;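 also: 0% = DMSO wells and 100% = 60 µM geldanamycin wells; inhibitors lower the luminescence because luciferase stays unfolded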
HSF1 inh: HSF1 inhibitors in luciferase reporter cells, primary screen, cell-based, NIH3T3, luminescence | 300,000 compounds, 0.77% hits | NIH3T3-HGL HSE-luciferase, MG132-induced, luminescence 8 h; hits give low values | activity change, negative = inhibition, % at 7.5 µM (by protocol);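 active = more than half of replicate wells show activity change below -50%, luminescence cut by over half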;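 also: luciferase reports HSF-1 transcriptional activity via heat shock element; 0% = median of DMSO wells and -100% = zero luminescence signal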
dFosB act: activators of delta FosB homodimer, primary screen, biochemical, fluorescence polarization, TAMRA-CDK5 oligo, single point; Protein FosB (Mus musculus), P13346; purified delta FosB; percent of positive-control signal above neutral wells; activation, % at 25 µM; 340,000 compounds, 0.99% hits; AID 493131, 2011;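 active = mean activation above about 17%, with every replicate also reaching it, limit read from the data, passing the limit was not always enough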
Target sequence (P13346 whole entry, looked up): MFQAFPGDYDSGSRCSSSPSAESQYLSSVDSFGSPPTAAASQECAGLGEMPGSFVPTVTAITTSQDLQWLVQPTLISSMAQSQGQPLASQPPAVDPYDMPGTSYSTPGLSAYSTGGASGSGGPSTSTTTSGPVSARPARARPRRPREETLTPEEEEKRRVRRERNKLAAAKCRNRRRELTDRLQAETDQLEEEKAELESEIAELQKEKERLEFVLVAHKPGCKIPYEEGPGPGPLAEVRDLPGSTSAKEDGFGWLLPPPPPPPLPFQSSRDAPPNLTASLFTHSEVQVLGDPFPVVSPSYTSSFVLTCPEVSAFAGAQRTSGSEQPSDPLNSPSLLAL
MPTP counter: fluorescence retest of MPTP screen hits in isolated mitochondria, single concentration. 5,000 compounds, 78% hits. AID 624504, 2012. membrane potential, Rhodamine 123 fluorescence. shares compounds with MPTP inh. inhibition, % at 10 µM; in the data active = inhibition above about 22%;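 also: 0% = DMSO vehicle and 100% = positive control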
MPTP abs DR: mitochondrial permeability transition pore inhibitors, dose response, biochemical, absorbance, uHTS hits | shares compounds with MPTP inh | AID 651561, 2012 | isolated mitochondria swelling | IC50, µM | 780 compounds, 58% hits; in the data active = IC50 below about 20 µM
MPTP counter DR: fluorescent counter-screen in isolated mitochondria, dose response, counter-screen for MPTP inhibitor project, biochemical, fluorescence, uHTS hits; 780 compounds, 49% hits; shares compounds with MPTP inh; isolated mitochondria counterscreen, fluorescence read-out; IC50, µM; in the data active = IC50 below about 80 µM
The depositor's hits bear a star. Compounds with a hit are over-represented: about 4.9% of the library has one in this group of screens.

Results for Cc1ccc(-c2nnc(NCc3ccccc3)c3ccccc23)cc1 ?
Platelet DG rel: 6; MPTP inh: 65*; HSF-1 act: 31; HSP90 inh: 3; HSF1 inh: 18; dFosB act: -7; MPTP counter: 85*

What do the screens show for `COc1ccc(C2C3=C(Nc4ncnn42)c2ccccc2CCC3)cc1` (stereo unspecified)?
Platelet DG rel: -8; MPTP inh: 0; HSF-1 act: -9; HSP90 inh: -1; HSF1 inh: -3; dFosB act: -11

How did CNC(=O)Nc1ccc(Cl)cc1 do in these assays?
Platelet DG rel: 7; MPTP inh: 96*; HSF-1 act: 13; HSP90 inh: -1; HSF1 inh: -1; dFosB act: 0; MPTP counter: 91*

Results for C=CCSc1nnc(-c2cccnc2)o1 ?
Platelet DG rel: 13; MPTP inh: 0; HSF-1 act: -7; HSP90 inh: -1; HSF1 inh: 0; dFosB act: 5

Results for CC1(C)CC(=O)C2=C(C1)Nc1cc3c(cc1C2c1ccc(F)cc1)OCO3 (stereo unspecified) ?
Platelet DG rel: -3; MPTP inh: -1; HSF-1 act: 11; HSP90 inh: -1; HSF1 inh: 5; dFosB act: -5

Results for O=C(Nc1ccc(Cl)cc1)Nc1nnc(CSCc2ccccc2Cl)s1 ?
Platelet DG rel: 1; MPTP inh: 79*; HSF-1 act: -3; HSP90 inh: -2; HSF1 inh: -7; dFosB act: 15; MPTP counter: 57*

How did S=C(NCCc1ccncc1)Nc1ccccc1 do in these assays?
Platelet DG rel: -2; MPTP inh: 0; HSF-1 act: 0; HSP90 inh: -1; HSF1 inh: 7; dFosB act: 1

How did COc1cccc(N2CCN(c3ncnc4c3[nH]c3ccc(F)cc34)CC2C)c1 (stereo unspecified) do in these assays?
Platelet DG rel: 26; MPTP inh: 100*; HSF-1 act: -86; HSP90 inh: -2; HSF1 inh: -84*; dFosB act: -10; MPTP counter: 93*

What do the screens show for `Cc1cc(Nc2cccc(F)c2)nc(-c2ccccc2O)n1`?
Platelet DG rel: 4; MPTP inh: 59*; HSF-1 act: 13; HSP90 inh: -2; HSF1 inh: 1; dFosB act: -8; MPTP counter: 51*

What do the screens show for `CC1CCCN(CCC(=O)c2ccc(Br)cc2)C1` (stereo unspecified)?
MPTP inh: 114*; HSP90 inh: 2; dFosB act: -3; MPTP counter: 5; MPTP abs DR: 5.7*; MPTP counter DR: >80

How did NS(=O)(=O)c1ccc(CNC(=O)c2ccc(Cl)c(S(=O)(=O)NCc3ccccc3)c2)cc1 do in these assays?
MPTP inh: -1; dFosB act: -6

What do the screens show for `Cc1cc(C(=O)Nc2ccc(F)cc2C)n(-c2ccccc2)n1`?
Platelet DG rel: 2; MPTP inh: 2; HSF-1 act: 24; HSP90 inh: -4; HSF1 inh: 19; dFosB act: 0

What do the screens show for `COCCN(C(=O)c1csnn1)C(C(=O)NC1CCCCC1)c1ccccc1F` (stereo unspecified)?
Platelet DG rel: -7; MPTP inh: 0; HSF-1 act: 15; HSP90 inh: 1; HSF1 inh: -1; dFosB act: -4

Results for Cc1ccc(NS(=O)(=O)c2ccc(C(=O)NC3CCN(Cc4ccccc4)CC3)cc2)cc1 ?
MPTP inh: 60*; dFosB act: -4; MPTP counter: 22*

Results for O=C(CCc1nc2ccccc2c(=O)[nH]1)N1CCN(C/C=C/c2ccccc2)CC1 ?
Platelet DG rel: 1; MPTP inh: 68*; HSF-1 act: 11; HSP90 inh: 7; HSF1 inh: 8; dFosB act: -5; MPTP counter: 49*

What do the screens show for `CCOc1cc(/C=C2\N=C(SCC)SC2=O)cc([N+](=O)[O-])c1OC(C)=O`?
Platelet DG rel: 5; MPTP inh: 104*; HSF-1 act: 12; HSP90 inh: -2; HSF1 inh: 0; dFosB act: -18; MPTP counter: 37*

Results for CC(C)[C@H](NC(N)=O)C(=O)Nc1ccc(F)c(Cl)c1 ?
Platelet DG rel: 5; MPTP inh: 0; HSF-1 act: -9; HSP90 inh: 5; HSF1 inh: -4; dFosB act: -7

How did COC(=O)C[C@H]1C[C@H]2c3cc(NS(=O)(=O)c4ccc(OC)cc4)ccc3O[C@H]2[C@H](CO)O1 do in these assays?
MPTP inh: 1

Results for Fc1ccc(NC(=S)NNc2ncc(C(F)(F)F)cc2Cl)c(F)c1 ?
Platelet DG rel: 0; MPTP inh: 94*; HSF-1 act: 8; HSP90 inh: 1; HSF1 inh: 4; dFosB act: -1; MPTP counter: 94*

How did CCOc1ccc(C(=O)Nc2ccc(N3CCN(C)CC3)cc2)cc1Br do in these assays?
Platelet DG rel: 0; MPTP inh: 60*; HSF-1 act: -6; HSP90 inh: 3; HSF1 inh: 2; dFosB act: 5; MPTP counter: -15; MPTP abs DR: 18*; MPTP counter DR: >80

Results for N#C/C(=C/c1ccncc1)c1nc2ccccc2s1 ?
Platelet DG rel: 19; MPTP inh: 2; HSF-1 act: -9; HSP90 inh: 2; HSF1 inh: 2; dFosB act: -5

What do the screens show for `Cc1cccc(NC(=O)COC(=O)c2c(-c3ccccc3)noc2C)c1`?
MPTP inh: -1

Results for CCOC(=O)C1CCN(C(=O)Cn2nc(C)n3c(cc4cc(C)ccc43)c2=O)CC1 ?
Platelet DG rel: -9; MPTP inh: 2; HSF-1 act: 11; HSP90 inh: 0; HSF1 inh: 1; dFosB act: -10

What do the screens show for `COc1ccc(C)cc1NC(=O)c1cccc(C(=O)Nc2cc(C)ccc2OC)n1`?
Platelet DG rel: -1; MPTP inh: -1; HSF-1 act: -7; HSP90 inh: 4; HSF1 inh: -5; dFosB act: -1
